Experimental data: PubChem BioAssay (NCI)
The panel holds about 79,000 compounds, 15% with a hit somewhere; the sample as a whole holds those more often. Activity calls are given as the source filed them. Cut-off read from the data, not from the text of the source: active = growth inhibition above about 70%; inactive = the rest.

Legend:
[1] = NCI Yeast Anticancer Drug Screen. Data for the rad50 strain (AID 155);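 note: 0% = growth of vehicle-only cultures of the same strain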; details: S. cerevisiae rad50 strain growth inhibition; at 50.0 µM; hits give high values
Outline: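 Growth of the mutant yeast was measured after compound exposure and referenced to vehicle-treated cultures.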

[2] = NCI Yeast Anticancer Drug Screen. Data for the mec2-1 strain (AID 157); details: S. cerevisiae mec2-1 strain, at 50.0 µM, hits give high values
Outline: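 Each compound was tested on mec2-1 yeast, a strain altered in DNA damage repair or cell cycle control. Growth inhibition is reported relative to vehicle.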

[3] = NCI Yeast Anticancer Drug Screen. Data for the sgs1 mgt1 strain (AID 161);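 note: 0% = growth of cultures given vehicle only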; details: S. cerevisiae sgs1 mgt1 strain, at 50.0 µM, hits give high values
Outline: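 Inhibition of yeast growth, normalised to vehicle-treated controls, is reported for a strain bearing genetic alterations in DNA damage repair.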

[4] = NCI Yeast Anticancer Drug Screen. Data for the cln2 rad14 strain (AID 165);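 note: 0% = growth equal to vehicle treated cultures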; details: S. cerevisiae cln2 rad14 strain, at 50.0 µM, hits give high values
Outline: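 Test compounds were added to cln2 rad14 yeast cultures; inhibition of growth was then determined by comparison with vehicle treatment.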

[5] = NCI Yeast Anticancer Drug Screen. Data for the bub3 strain (AID 167); details: S. cerevisiae bub3 mutant strain, at 50.0 µM, hits give high values
Outline: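 Whole-cell yeast assay. The mutant strain was incubated with compounds, and growth inhibition was determined by comparison with vehicle-treated cells.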

[6] = NCI Yeast Anticancer Drug Screen. Data for the mlh1 rad18 strain (AID 175); details: S. cerevisiae mlh1 rad18 strain growth inhibition; at 50.0 µM; hits give high values
Outline: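 Inhibition values reflect reduced growth of mutant yeast versus vehicle-treated controls following compound exposure; the mutations affect DNA damage repair.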

Measured: growth inhibition

O=C(O)Cc1cccc2c(=O)cc(Cc3ccccc3)oc12
inactive: [1] -13.8% | [2] -16.6% | [3] -11.5% | [4] 6.6% | [5] 20.1% | [6] -15%

Cc1cc(Cl)c(=O)n(-c2ccccc2)n1
inactive: [1] 3.65% | [2] -9.7% | [3] -9.95% | [4] -27.8% | [5] 4.75% | [6] -16.1%

CC1(c2cccc3ccccc23)OC(=O)c2cccc(F)c21 (centres undefined)
inactive: [1] -10.9% | [2] -7.1% | [3] -16.1% | [4] 23.4% | [5] 7.6% | [6] 0.55%

COc1cc(Br)c(CC2c3cc(OC)c(OC)cc3CCN2C)cc1OC (centres undefined)
inactive: [1] -17% | [2] -25.4% | [3] -9.75% | [4] 3.2% | [5] -7.95% | [6] -13.4%

Cc1ccc(S(=O)(=O)NN=C2C(C)(C)C(=O)C2(C)C)cc1
inactive: [1] -1.5% | [2] -1.1% | [3] -32.9% | [4] 32.1% | [5] -2.25% | [6] -6.45%

CC(=O)OC1=NCC(OC(C)=O)=NC1
inactive: [1] 5.2% | [2] 13.9% | [3] 2.25% | [4] -16.9% | [5] 2.65% | [6] 6.5%

S=c1[nH]nc(COc2cccc3cccnc23)n1-c1ccccc1
inactive: [1] 12.5% | [2] 2.55% | [3] 2.05% | [4] 25.9% | [5] 13.4% | [6] 12.4%

C[N+](C)(C)CC(=O)NC(=O)N/N=C\C(CC#N)CN(Cc1ccccc1)Cc1ccccc1 (centres undefined)
inactive: [1] 23.5% | [2] 13.7% | [3] 19.1% | [4] 10.6% | [5] 2.35% | [6] 12.2%

CC1(O)CC2C=CC1CC2 (centres undefined)
inactive: [1] 9.65% | [2] 7.15% | [3] 4.6% | [4] 4% | [5] 9.55% | [6] 13.8%

OCc1ccc(O)c(CO)n1
inactive: [1] -8.85% | [2] -26.3% | [3] -3.35% | [4] 5.4% | [5] -20.6% | [6] 7.55%

COC(=O)c1ccc(Cl)c(Cl)c1Cl
inactive: [1] -3.6% | [2] -7.35% | [3] -19.6% | [4] -11.8% | [5] 6.1% | [6] -26.3%

COc1ccc(OC)c2c1ccc1c(C)c3ccccc3c(C)c12
inactive: [1] 12.2% | [2] -1.1% | [3] 14.2% | [4] 6.8% | [5] 34.1% | [6] 26.2%

O=C(c1ccccc1)C(c1ccccc1)n1nc2c(c1-c1ccccc1)CCCC2 (centres undefined)
active: [1] 84.4% | [2] 87.2% | [3] 83.9% | [4] 88.4% | [5] 86.4% | [6] 91.4%

Cc1ccccc1NC(=S)NN
inactive: [1] 22.2% | [2] 14.7% | [3] 14.1% | [4] 16.6% | [5] 11.9% | [6] 12.3%

CC1(C)C2CCC(CCOC(=O)COc3ccc(Cl)cc3Cl)C1C2 (centres undefined)
inactive: [1] -13% | [2] -5.45% | [3] 1% | [4] -34.8% | [5] 5% | [6] 29%

CSC1(C)C(=O)Nc2cc([N+](=O)[O-])ccc21 (centres undefined)
inactive: [1] 1.7% | [2] -11.1% | [3] 0.6% | [4] -14.2% | [5] -32.5% | [6] -5.55%

Cn1ccc2c3ccsc3ccc21
inactive: [1] 21.8% | [2] 6.35% | [3] 4.55% | [4] -5.5% | [5] 4.3% | [6] 1.05%

O=C1NC(N2CCOCC2)=N/C1=C\c1ccccc1O
inactive: [1] -1.3% | [2] -26% | [3] -7.8% | [4] -8.65% | [5] 16.1%
active: [6] 81.2%

COc1cccc(NC(=O)C(=O)C(C(C)=O)c2nc3ccc(Cl)cc3[nH]c2=O)c1 (centres undefined)
inactive: [1] -16.3% | [2] 3.7% | [3] -19.2% | [4] 15.4% | [5] 2.25% | [6] -5.4%

CCCCCCCC(=O)OCC1OC(n2cc(F)c(=O)[nH]c2=O)C(NC(=O)OCc2ccccc2)C(O)C1O (centres undefined)
inactive: [1] -15.1% | [2] -13.8% | [3] -66.8% | [4] -7.1% | [5] -12.4% | [6] -17.6%

COc1ccc(C(O)C(CN(C)C)CN(C)C)cc1 (centres undefined)
inactive: [1] -0.75% | [2] -19.6% | [3] 6.65% | [4] 8.15% | [5] 8.7% | [6] 10.8%

Cc1ccc(NC(=O)Oc2cc(C)c(Cl)cc2C(C)C)cc1
inactive: [1] -3.9% | [2] 54.2% | [3] 43% | [4] -28.2% | [5] 51.4% | [6] 65%

O=c1cnc2c(ccc3ccccc32)[nH]1
inactive: [1] -2.7% | [2] -20.8% | [3] -16.1% | [4] 6.55% | [5] 8.4% | [6] -5.95%

CCOC(=O)C(C)(OCC)OCC
inactive: [1] -13.4% | [2] -13.2% | [3] -17.2% | [4] -8.55% | [5] -0.3% | [6] 11.9%

CNc1ccc(Cl)cc1C(N)=O
inactive: [1] 2.8% | [2] 6.9% | [3] 28.7% | [4] -3.25% | [5] 7.05% | [6] 19.9%

O=S(=O)(Cl)c1cccc2cc3ccccc3cc12
inactive: [1] 0.6% | [2] -10.1% | [3] 3.95% | [4] -12.9% | [5] 12.9% | [6] -7.05%

O=C(OCC1OCOC(COC(=O)c2ccccc2)C(OC(=O)c2ccccc2)C1OC(=O)c1ccccc1)c1ccccc1 (centres undefined)
inactive: [1] 9.85% | [2] 8.35% | [3] -4.6% | [4] -13.8% | [5] -0.65% | [6] 19.6%

CC(C)CCOC(=O)NC1c2ccccc2Oc2ccccc21
inactive: [1] -10% | [2] 3.55% | [3] 3.65% | [4] 18% | [5] 0.1% | [6] -1.3%

CCS(=O)(=O)/C=C/c1cccnc1
inactive: [1] 0.45% | [2] -4.8% | [3] -11.4% | [4] -51.5% | [5] 3.05% | [6] 9.5%

COc1ccc2c(c1)C1=C(CC2)C(=O)OC1=O
inactive: [1] -0.9% | [2] 11.7% | [3] 28.5% | [4] 2.8% | [5] 5.05% | [6] -4.85%

Clc1ccc2nc(/C=C/c3ccccc3)ccc2c1
inactive: [1] -10.7% | [2] -4.2% | [3] -9.4% | [4] 3.35% | [5] 6.9% | [6] -15.7%

Cc1ccc2c(c1)C1(OC(=O)c3ccccc31)c1ccc(F)cc1O2 (centres undefined)
inactive: [1] 55% | [2] 12.8% | [3] 36.9% | [4] 36.8% | [5] 22.7% | [6] 18.1%

CCOC(=O)C(CC[C@@H]1N[C@H](C(N)=O)Cc2c1[nH]c1ccccc21)C(=O)OCC
inactive: [1] 8.5% | [2] -9.85% | [3] 5.3% | [4] 7.55% | [5] 7.9% | [6] -13.7%

CCOC(=O)/C=C/C=C(\OCC)C1CCC2C3CC=C4CC(OC(C)=O)CCC4(C)C3CCC12C (centres undefined)
inactive: [1] -4% | [2] -0.35% | [3] 23.1% | [4] 19.4% | [5] -3.3% | [6] -2.55%

CCN(CC)CCSC(=O)C(O)(c1ccccc1)c1cccc(C)c1 (centres undefined)
inactive: [1] 9.1% | [2] 10.1% | [3] -2.2% | [4] -11.9% | [5] -1.4% | [6] 10.6%

CCCCSc1n[nH]c(=O)nc1N
inactive: [1] -5.5% | [2] -7.95% | [3] -3.1% | [4] -11.3% | [5] -11.6% | [6] 3.9%

CCOC(=O)N1N=C(c2ccccc2)OC2(N3CCCC3)CCC(C(C)(C)C)CC12 (centres undefined)
inactive: [1] 11.1% | [2] 10.6% | [3] 9.4% | [4] -4.5% | [5] -4.25% | [6] 27.9%

c1ccc(CCc2ccnc3ccccc23)cc1
inactive: [1] 8.15% | [2] 3.1% | [3] -2.9% | [4] 1.6% | [5] 9.15% | [6] 5.55%

CC1(C)OC(C)(C)c2c1nnc(-c1ccccc1[N+](=O)[O-])[n+]2[O-]
inactive: [1] 8.1% | [2] 11.5% | [3] 22.4% | [4] 12.8% | [5] 26.9% | [6] 14.1%
